Screening results deposited in PubChem BioAssay by Broad Institute.
aSyn UTR act: Activators via SNCA 5'UTR binding, MLPCN; alpha-synuclein 5'UTR reporter, activators screen; activity score, % (tested at 7.5 µM), hits read low; actives 7.1% (n = 300,000); AID 1814; in the data active = activity score below about -60%
* marks the source's active call; other numbers are inactive results. These entries were drawn from the full list.

What do the screens show for `O=c1oc2ccccc2cc1-c1csc(Nc2nc3ccc(F)cc3s2)n1`?
aSyn UTR act: -115*

Results for Cc1ccc(NC(=O)CN(C)C(=O)Cn2ncc(Cl)c(Cl)c2=O)cc1 ?
aSyn UTR act: 82

Results for COc1cc(Cl)ccc1OCc1cc(C(=O)NC(C)Cc2cccnc2)no1 (stereo not given) ?
aSyn UTR act: -97*

What do the screens show for `Cc1ccc(NC(=O)c2cc3nc(C)cc(C)n3n2)cc1`?
aSyn UTR act: -82*

How did O=[N+]([O-])c1cccc(-c2noc(-c3cccs3)n2)c1 do in these assays?
aSyn UTR act: -147*

Results for COc1ccc(-c2c(C)c3ccc(OCC(C)=O)cc3oc2=O)cc1 ?
aSyn UTR act: -142*

What do the screens show for `S=C(NCCc1cccc(Cl)c1)NC1CCCCC1`?
aSyn UTR act: -118*

What do the screens show for `COCCn1c(=O)c2c(nc3n2CC(C)CN3CCc2ccccc2)n(C)c1=O` (stereo not given)?
aSyn UTR act: 67

Results for COc1cc(/C=N/n2cnnc2)ccc1OCc1ccccc1 ?
aSyn UTR act: -72*

What do the screens show for `CCCCOc1ccc2c(c1)C(=O)c1cc(O)ccc1-2`?
aSyn UTR act: -209*

How did COc1ccc(NC(=O)/C=C/c2ccc(F)cc2)cn1 do in these assays?
aSyn UTR act: -114*

What do the screens show for `NC(=O)c1ccccc1NC(=O)COc1ccc(Cl)cc1`?
aSyn UTR act: -101*

How did Cc1ccc(N=Cc2sc(O)c3ccccc23)c(C)c1 do in these assays?
aSyn UTR act: -190*

What do the screens show for `COc1ccc(-c2nnc(SC(C)C(=O)Nc3cccc(Cl)c3)o2)cc1` (stereo not given)?
aSyn UTR act: -160*

What do the screens show for `Cc1ccc(C2/C(=C(\O)c3cnn(-c4ccccc4)c3C)C(=O)C(=O)N2CCN(C)C)o1` (stereo not given)?
aSyn UTR act: -92*

Results for CC(=O)c1cccc(NC(=S)NC(=O)c2ccccc2)c1 ?
aSyn UTR act: -141*

How did O=C(NCCc1ccccc1)c1nccc2ccccc12 do in these assays?
aSyn UTR act: -111*

How did N#CCCN1CCN(C(=S)c2ccc(-c3ccc(Cl)cc3)o2)CC1 do in these assays?
aSyn UTR act: -88*

What do the screens show for `Cc1ccc(N/N=C(\C#N)C(=N)N2CCOCC2)cc1`?
aSyn UTR act: -141*

What do the screens show for `CN(C)c1ccc(NC(=O)Nc2cccc3ccccc23)cc1`?
aSyn UTR act: -77*

What do the screens show for `COc1ccc(NC(=O)c2cc3cc(OC)ccc3oc2=N)cc1`?
aSyn UTR act: -63*

How did Cn1c(SCc2ccccc2)nnc1-c1cnccn1 do in these assays?
aSyn UTR act: -131*

Results for NS(=O)(=O)c1cccc(NC(=S)NC(=O)C23CC4CC(CC(C4)C2)C3)c1 ?
aSyn UTR act: -62*

Results for O=c1oc(Nc2cccc(Cl)c2)nc2ccccc12 ?
aSyn UTR act: -85*

Results for CC(=O)c1ccc(NC(=O)C2(c3ccccc3)CCOCC2)cc1 ?
aSyn UTR act: -118*

What do the screens show for `CN(C)c1ccc(-c2nnc(SCC3CCCO3)n2C)cc1` (stereo not given)?
aSyn UTR act: -89*

How did Cc1c(CCC(=O)O)c(=O)oc2cc3oc4c(c3cc12)CCCC4 do in these assays?
aSyn UTR act: 68

What do the screens show for `c1ccc(SCc2nc(-c3cccnc3)no2)cc1`?
aSyn UTR act: -103*

Results for NC(=O)c1cc2ccccc2o/c1=N/NC(=O)c1cccs1 ?
aSyn UTR act: -63*

What do the screens show for `O=C1c2ccccc2C(=O)c2c1ncn2-c1ccccc1`?
aSyn UTR act: 70

How did O=C(Cc1ccccc1)NC(=S)Nc1ccc2oc(-c3ccccc3F)nc2c1 do in these assays?
aSyn UTR act: -187*

Results for COc1ccccc1Oc1ccc(N/C=C/C(=O)c2ccc(C)o2)cc1 ?
aSyn UTR act: -89*

How did O=C(/C=C/c1ccco1)Nc1ccccc1N1CCCC1 do in these assays?
aSyn UTR act: -80*

Results for COc1cc(CNC(=O)c2cccc(COc3ccc(Cl)cc3)c2)cc(OC)c1 ?
aSyn UTR act: -77*

Results for CCOc1ccc(Nc2oc(-c3ccc(Cl)cc3)nc2C#N)cc1 ?
aSyn UTR act: -139*

How did Cc1ccc(SCC(=O)Nc2cccc(C)c2)cc1 do in these assays?
aSyn UTR act: -135*

Results for COc1cccc(-c2nc3ccc(C(=O)N4CCCC(O)C4)cc3o2)c1 (stereo not given) ?
aSyn UTR act: -91*

How did Clc1ccccc1-c1nc(-c2ccccc2)n[nH]1 do in these assays?
aSyn UTR act: -214*

How did Sc1oc(-c2ccccc2)cc1C=Nc1ccccc1 do in these assays?
aSyn UTR act: -117*

What do the screens show for `CN(C)c1ccc(NC(=O)Nc2ccc3c(c2)nnn3C)cc1`?
aSyn UTR act: -109*

Results for Cc1nc2ccc(NC(=O)Cc3cccc(F)c3)cc2s1 ?
aSyn UTR act: -80*

What do the screens show for `O=C(CNS(=O)(=O)c1cccs1)N1CCc2ccccc2C1`?
aSyn UTR act: -72*

How did CCOC(=O)c1c(C)oc2c1c1c(c3ccccc32)OCN(Cc2ccccn2)C1 do in these assays?
aSyn UTR act: -102*

Results for COc1ccc(-c2nc3ccccn3c2CN2CCN(c3ccccc3F)CC2)cc1 ?
aSyn UTR act: -76*

What do the screens show for `O=C(NN(c1ccccc1)c1ccccc1)c1ccc([N+](=O)[O-])o1`?
aSyn UTR act: -83*

How did CC1CCC/C(=C(\C#N)c2nc(-c3cc4ccccc4oc3=O)cs2)C1 (stereo not given) do in these assays?
aSyn UTR act: -122*

What do the screens show for `CC(C)c1ccc(NC(=S)NN2CCOCC2)cc1`?
aSyn UTR act: -135*

How did O=c1c(O)c(-c2ccc(O)cc2)oc2cc(O)cc(O)c12 do in these assays?
aSyn UTR act: -100*

What do the screens show for `CCOC(=O)c1sc(=NC(=O)/C=C/c2ccccc2)n(C)c1C`?
aSyn UTR act: -111*

What do the screens show for `CCCCC(=O)NC(c1ccc(N(CC)CC)cc1)c1ccc2cccnc2c1O` (stereo not given)?
aSyn UTR act: 68

Results for CCc1cc2c(C)ccc(C)c2nc1SCC(=O)Nc1cc(C)on1 ?
aSyn UTR act: 55

Results for CCOC(=O)c1ccc(NC(=S)Nc2ccc(C)cc2)cc1 ?
aSyn UTR act: -145*

Results for Cc1ccc(NCCC(=O)c2cccs2)cc1Cl ?
aSyn UTR act: -87*

What do the screens show for `O=C(Nc1ccc(Cl)cc1)C1C2CCCCC21` (stereo not given)?
aSyn UTR act: -150*

How did CCn1cnc2sc(C(=O)Oc3ccc(Br)cc3)c(C)c2c1=O do in these assays?
aSyn UTR act: -77*

How did Cc1ccc(C(=O)NC(=S)Nc2ccc3c(c2)OCCO3)c(C)c1 do in these assays?
aSyn UTR act: -137*

Results for Cc1ccc(S(=O)c2snnc2C)cc1 (stereo not given) ?
aSyn UTR act: -66*

Results for COc1cc(C2NC(=S)NC(O)(C(F)(F)F)C2C(=O)c2cccs2)cc(OC)c1O (stereo not given) ?
aSyn UTR act: -95*

How did CSc1ccccc1OCc1cc(C(=O)N2CCN(C3CCCC3)C(=O)C2)no1 do in these assays?
aSyn UTR act: -112*

Results for CCOC(=O)C1=C(CSc2nc(-c3ccccc3)ccc2C#N)OC(N)=C(C#N)C1c1cccnc1 (stereo not given) ?
aSyn UTR act: -84*

Results for Cc1ccc(-c2cc(C(=O)NC3CCCC3)no2)cc1 ?
aSyn UTR act: -141*

How did Cc1ccc(NC(=O)COc2ccc(C3SCCS3)cc2)cc1 do in these assays?
aSyn UTR act: -69*

What do the screens show for `CNC(=O)C(=O)Nc1nc(C23CC4CC(CC(C4)C2)C3)cs1`?
aSyn UTR act: -129*

How did COC(=O)c1sc(NC(=O)/C=C/c2ccc(C)cc2)nc1C do in these assays?
aSyn UTR act: -71*
